Among all 310,000 compounds or so, about 11,000 (3.5%) were called active. Roughly 4% stayed inconclusive and do not appear here. Calls come from the whole dose curve; as a rule, active = well fitted inhibition curve with a large enough effect; inconclusive = small, poorly fitted or top-dose-only effect, or another doubt; inactive = no such curve, though single readings can be large or run the other way. The full list was thinned out, with actives kept by preference.
Potency is the fitted concentration of half-maximal effect.

The assay concerns the target 4'-phosphopantetheinyl transferase ffp (Bacillus subtilis) (UniProt Q9F4F7). The experiment in a line: qHTS Assay for Inhibitors of Bacillus subtilis Sfp phosphopantetheinyl transferase (PPTase).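 For largest response in the series, negative = inhibition: 0% = enzyme reaction without inhibitor and -100% = no enzyme wells.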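 Note: the enzyme is Sfp with the accession as filed and its product quenches rhodamine fluorescence.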 The conditions noted are these: Biochemical Sfp PPTase activity. The gist of the method: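 Buffer: 50 mM Hepes-Na pH 7.6, 10 mM MgCl2, 0.01% Nonidet P-40, 0.01% BSA. Enzyme 15 nM, pre-exposed to compound 15 min; substrates then added and fluorescence change tracked over 30 min.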
In general terms: In qHTS, concentration-response curves come from the screen itself.
Regarding `O=C(CC1C(=O)NCCN1CC(c1ccccc1)c1ccccc1)NCC1CCOCC1` (stereo not given), the largest response in the series, negative = inhibition was -5.38% (inactive).

For `CN1CCN(C(=O)C2C3C=CC(C3)C2C(=O)O)CC1` (stereo not given), the largest response in the series, negative = inhibition is -2.06% (inactive).

On to `CCn1c(SCC(=O)c2ccc(Cl)s2)nnc1-c1cccs1`, for which the largest response in the series, negative = inhibition was -7.42% (inactive).

On to `COc1cc(OC)c(C(=S)N2CCCC2)cc1OC`, for which the Potency is 20 µM (active).

For `O=C(Nc1ccc(NC(=O)c2cccs2)cc1)c1ccc2ccccc2c1`, the largest response in the series, negative = inhibition was -1.36% (inactive).

As to `CCOC(=O)c1c(NC(=O)C2(C)Cc3ccccc3C(=O)O2)sc2c1CCCC2` (stereo not given), the Potency is 35.5 µM (active).

On to `C[C@@H](NC(=O)OC(C)(C)C)c1nnc(S(=O)(=O)Cc2ccccc2)o1`, for which the Potency is 22.4 µM (active).

For `CCCCCC1CC(COc2ccccc2)OC1=O` (stereo not given), the largest response in the series, negative = inhibition was 11.1% (inactive).

Consider `O=C(COC(=O)CCC(=O)c1cccs1)NCc1ccco1`, for which the Potency is 35.5 µM (active).

`COc1cc(OC)cc(C(=O)NCCCn2ccnc2)c1`: the largest response in the series, negative = inhibition was 5.91% (inactive).

Regarding `O=C(N/N=C/c1cccc(Br)c1)c1ccc(N2CCCC2=O)cc1`, the largest response in the series, negative = inhibition was 2.98% (inactive).

`COC(=O)c1[nH]c2ccccc2c1NC(=O)CN1CCCc2ccccc21`: the Potency is 39.8 µM (active).

As to `Cc1ccc(-n2nc(-c3ccco3)cc2C(=O)NCc2cccnc2)cc1`, the Potency was 10 µM (active).

For the compound `COc1ccc(CNC(=O)C(c2ccc(O)cc2)N(Cc2ccco2)C(=O)c2snc(C(N)=O)c2N)cc1` (stereo not given), the largest response in the series, negative = inhibition is 8.78% (inactive).

On to `CCOC(=O)C(=O)C1C(=O)Nc2ccccc21` (stereo not given), for which the Potency was 25.1 µM (active).

Take `CSc1nccc(NC(=O)c2ccc(C(C)(C)C)cc2)n1`: the largest response in the series, negative = inhibition was -8.43% (inactive).

Consider `N#C/C(=C/c1ccc(N2CCCCC2)o1)C(=O)NCCc1c[nH]c2ccccc12`, for which the largest response in the series, negative = inhibition is -16.2% (inactive).

Consider `COC(=O)C(NS(=O)(=O)c1ccc(F)cc1)c1ccccc1` (stereo not given), for which the largest response in the series, negative = inhibition was 16.1% (inactive).

Regarding `O=c1[nH]c(=O)c2nc3ccccc3nc2[nH]1`, the largest response in the series, negative = inhibition was 8.31% (inactive).

Turning to `CCc1ccc(S(=O)(=O)N/N=C\c2ccc([N+](=O)[O-])o2)cc1`, the Potency is 56.2 µM (active).

With `O=c1[nH]c(=S)[nH]c2[nH]c(=S)[nH]c12`, the Potency is 3.16 µM (active).

With `S=c1[nH]nc(-c2cc(-c3ccccc3)n[nH]2)n1/N=C/c1c2ccccc2cc2ccccc12`, the Potency was 50.1 µM (active).

For the compound `Cc1ccc2c(=O)cc(C(=O)NCCc3ccc(S(N)(=O)=O)cc3)oc2c1C`, the largest response in the series, negative = inhibition was 15.4% (inactive).

Turning to `CN(C)c1ccc(-c2nnc(-c3cccnc3)o2)cc1`, the largest response in the series, negative = inhibition is 7.75% (inactive).

With `COCCNc1ncnc2ccc(-c3cccnc3)cc12`, the largest response in the series, negative = inhibition was 6.73% (inactive).

For `Nc1c(Cl)cc(-c2csc(N3CCCC3c3nc4cc(Cl)c(Cl)cc4n3CCOCCO)n2)cc1Cl` (stereo not given), the largest response in the series, negative = inhibition is -23.5% (inactive).

As for `CCOCCCNC(=S)Nc1ccc2nc(N3CCN(CC)CC3)cc(C)c2c1`, the largest response in the series, negative = inhibition was 10.7% (inactive).

Turning to `COc1ccc(CNC(=O)CCN2C(=O)c3ccccc3C2=O)cc1`, the largest response in the series, negative = inhibition is 10.6% (inactive).

For `COc1ccc(C(=O)Nc2c(N)nc(SCC(=O)Nc3ccc(C(C)=O)cc3)[nH]c2=O)cc1`, the largest response in the series, negative = inhibition was -14.5% (inactive).

For `Cc1cc(=O)[nH]c(Nc2cccc(Br)c2)n1`, the largest response in the series, negative = inhibition is -3.95% (inactive).

Take `COc1ccc(C2CC(c3ccc([N+](=O)[O-])cc3)=NN2C(C)=O)cc1` (stereo not given): the largest response in the series, negative = inhibition is 0.697% (inactive).

For the compound `O=C1CCN(Cc2ccccc2)CCN1[C@H](CSc1ccccc1)c1ccccc1`, the largest response in the series, negative = inhibition was 2.51% (inactive).

For the compound `COC(=O)c1ccccc1SC1CC(=O)N(c2cccc(C)c2)C1=O` (stereo not given), the largest response in the series, negative = inhibition is -19.3% (inactive).

For the compound `CCOC(=O)c1c(-c2ccc(-c3ccccc3)cc2)csc1NC(=O)CCC(=O)O`, the largest response in the series, negative = inhibition is -8.3% (inactive).

`O=C(NCc1ccccc1)C(c1ccco1)N(C(=O)c1csnn1)c1ccccc1F` (stereo not given): the largest response in the series, negative = inhibition is 11.4% (inactive).

Turning to `O=C(/C=C/c1cccc(F)c1)NC1CC1`, the largest response in the series, negative = inhibition is 29.9% (inactive).

With `O=C(NC1CCCCCCC1)c1cccs1`, the largest response in the series, negative = inhibition was -20.5% (inactive).

With `Cc1cccc(NC(=O)CSCC(=O)Nc2nnc(C3CC3)s2)c1`, the largest response in the series, negative = inhibition is -4.58% (inactive).

Turning to `Cc1ccc2occ(/C=N/NC(=O)c3ccccc3C)c(=O)c2c1`, the largest response in the series, negative = inhibition was 18.5% (inactive).

For `O=C(NC1CCCC1)C(c1ccco1)N(C(=O)c1csnn1)c1ccccc1` (stereo not given), the largest response in the series, negative = inhibition is 19.9% (inactive).

Take `NC(=O)C1CCN(CC(O)CSc2ccc(F)cc2)CC1` (stereo not given): the largest response in the series, negative = inhibition was 0.977% (inactive).

In the case of `CCc1ccc(NC(=O)C(=O)NNC(=O)c2cccs2)cc1`, the largest response in the series, negative = inhibition was 6.91% (inactive).

In the case of `O=C(Nc1c2c(nn1-c1ccccc1)CS(=O)(=O)C2)C1CCCC1`, the largest response in the series, negative = inhibition is 11.4% (inactive).

Take `CCOc1cc(-c2cc(-c3ccc(NC(C)=O)cc3)nc(N)c2C#N)ccc1O`: the largest response in the series, negative = inhibition was 10.7% (inactive).

As to `O=C1COc2ccc(S(=O)(=O)NCCc3ccc(Cl)cc3)cc2N1`, the largest response in the series, negative = inhibition is 13.2% (inactive).

`Cc1ccc(N2CCN(C(=O)c3cccs3)CC2)c(C)c1`: the largest response in the series, negative = inhibition was -4.64% (inactive).

Take `Cn1c(SCc2nc3ccccc3s2)nnc1-c1ccc2c(c1)OCO2`: the Potency was 14.1 µM (active).

As to `CC(C)c1nc(CNC(=O)CC2C(=O)NCCN2Cc2cccc(F)c2F)cs1` (stereo not given), the largest response in the series, negative = inhibition was 7.23% (inactive).

`CC(C)(C)c1cc(C(=O)NCc2cccnc2)ccn1`: the largest response in the series, negative = inhibition was -7% (inactive).

As for `C=CCn1c(C)cc(C(=O)CN2C(=O)c3ccccc3C2=O)c1C`, the largest response in the series, negative = inhibition was 1.15% (inactive).

`COc1cccc(C2Nc3cccc4cccc(c34)N2)c1`: the largest response in the series, negative = inhibition was 6.1% (inactive).

As for `COc1cc(C(=O)NN(CCC#N)C2=NS(=O)(=O)c3ccccc32)cc(OC)c1OC`, the largest response in the series, negative = inhibition was 11.7% (inactive).

On to `COc1ccc(/C=C(/NC(=O)c2ccco2)C(=O)Nc2ccc(C(C)=O)cc2)cc1`, for which the largest response in the series, negative = inhibition is 0.26% (inactive).

In the case of `CC(=O)Nc1ccc(S(=O)(=O)N2CCC(C(=O)N[C@@H](Cc3ccccc3)C(=O)O)CC2)cc1`, the largest response in the series, negative = inhibition is 27.7% (inactive).

In the case of `CC(=O)c1cccc(NC(=O)COc2ccc(S(=O)(=O)N3CCOCC3)cc2)c1`, the largest response in the series, negative = inhibition is 14.4% (inactive).

As for `CCOC(=O)c1csc(NC(=O)Nc2cccc(OC)c2)n1`, the largest response in the series, negative = inhibition is 7.72% (inactive).

Consider `O=C(O)c1cccc(S(=O)(=O)Nc2ccc(O)cc2Sc2nc3ccccc3s2)c1`, for which the largest response in the series, negative = inhibition is -29.2% (inactive).

For the compound `Cc1ccc(NC(=O)CSc2nnc(CNC(=O)c3ccccc3F)o2)cc1Cl`, the largest response in the series, negative = inhibition is 12.4% (inactive).

Consider `CC(C)(C)NC(=O)COc1ccc(CNc2ccc3[nH]c(=O)[nH]c3c2)cc1`, for which the Potency is 56.2 µM (active).

`COc1cc(C(=O)NC(=S)NCc2ccco2)cc(OC)c1OC`: the Potency is 44.7 µM (active).
